In PubChem BioAssay (NCI) one finds growth data, which are given here for 31 compounds.

The panel holds about 83,000 compounds, 20% with a hit somewhere; the sample as a whole holds those more often.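 Plates (96-well) were seeded with cells, treated with compound at one concentration, and incubated for 48 hours before percent growth was determined.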 Unmarked numbers belong to inactive results. Activity calls are given as the source filed them. Rule for the calls: active = growth percent below 10; inactive = the rest.

Holding throughout (assay): NCI-60 one-dose screen, 48 h (100 = growth as untreated, 0 = no growth, -100 = all killed)
Common to all, as to conditions: 10 µM unless noted

For assay [1], the system named is T-47D breast.
In assay [2] the test system is BT-549 breast.
In assay [3] the test system is MDA-MB-435 melanoma.
The subject of assay [4] is SW-620 colon.
Assay [5] deals with MCF7 breast.
For assay [6], the system named is HCT-116 colon.
Assay [7] concerns HCC-2998 colon.
In assay [8] the test system is KM12 colon.

Turning to `Nc1nc(=O)n([C@H]2CC=C(CO)O2)cc1F`, the growth in assay [1] was 98.6%; in assay [2] it was 114%; in assay [3] it was 97.8%; in assay [4], 90.5%; in assay [5], 95.8%; in assay [6] it was 108%. The growth in assay [7] was 104%.
As to `Oc1cccc2c1NCCC2`, the growth was 22.1% in assay [1]; 39.1% in assay [2]; 15.4% in assay [3]; 19.9% in assay [4]; 13.1% in assay [5]; 8.94% (active) in assay [6]. Also, the growth in assay [7] was 32.8%.
Consider `Cn1cc(-c2nc(-c3c[nH]c4ccncc34)cs2)c2cc(F)ccc21`, for which the growth in assay [1] is -52.2% (active); in assay [2], 69.6%; in assay [3], -91% (active); in assay [4], -65.7% (active); in assay [5], -71.5% (active); in assay [6], -95.4% (active). Further, the growth in assay [7] is -80.6% (active).
As to `Cc1nc2c(c(-c3ccccc3)n1)Cc1c(ccc3ccccc13)O2`, the growth in assay [1] is 84.6%; in assay [2], 90%; in assay [3], 119%; in assay [4], 96.4%; in assay [5], 89.1%; in assay [6] it was 90.6%. For the same compound, the growth in assay [7] is 111%.
For `Cc1ccc(C2(C)NC(=O)N(CC(=O)Nc3cccc(C)c3)C2=O)cc1` (centres undefined), the growth in assay [1] was 94.4%; in assay [2], 90.9%; in assay [3] it was 108%; in assay [4], 106%; in assay [5] it was 91.2%; in assay [6], 96.1%. For the same compound, the growth in assay [7] was 102%; in assay [8], 96.6%.
As for `COc1cc(C(=O)n2nc(NCCCc3ccccc3)c3cc(N)ccc32)cc(OC)c1OC`, the growth in assay [1] was 66%; in assay [2], 97.1%; in assay [3] it was 99%; in assay [4], 112%; in assay [5] it was 89.3%; in assay [6] it was 90.1%. Moreover, the values for the growth in assay [7] and in assay [8] were 105% and 88.5%, respectively.
For the compound `COC(=O)CCc1c(/C=C2\N=C(c3ccc[nH]3)C=C2OC)[nH]c(C)c1C(=O)OCc1ccccc1`, the growth in assay [1] is -2.41% (active); in assay [2], 1.79% (active); in assay [3], 2.53% (active); in assay [4], 3.31% (active); in assay [5], 7.6% (active); in assay [6], -9.83% (active). In addition, the growth in assay [7] is 22.8%; in assay [8], 10.6%.
With `CO[C@H]1CC(c2ccc[nH]2)=N[C@]12O[C@@H](C)C[C@@H]1CCCCCCCc3ccc([nH]3)[C@H]12`, the growth in assay [1] is 11.8%; in assay [2] it was 33.7%; in assay [3], 15.2%; in assay [4], 21.5%; in assay [5], 16.5%; in assay [6] it was 8.1% (active). Also, the growth in assay [7] is 22.1%; in assay [8] it was 18.3%.
With `CN(C)C(=S)NN=C(c1ccccn1)c1ccccn1`, the growth in assay [1] is 29.6%; in assay [2] it was 17%; in assay [3], 41.4%; in assay [4] it was 17.7%; in assay [5] it was 17.3%; in assay [6] it was 20.5%. Also, the results for the growth in assay [7] and in assay [8] were 40% and 16.7%, respectively.
On to `c1ccc(-c2nc(N3CCNCC3)c3oc(-c4ccccc4)nc3n2)cc1`, for which the growth in assay [1] is -41.9% (active); in assay [2] it was 106%; in assay [3] it was -93.9% (active); in assay [4], -77.7% (active); in assay [5] it was -62.3% (active); in assay [6], -31.7% (active). Besides, the growth in assay [7] was -87.5% (active); in assay [8] it was -75.4% (active).
For the compound `Cc1nc2sc(C(=O)Nc3ccccc3)c(N)c2cc1C(O)c1ccccc1` (centres undefined), the growth was 54.6% in assay [1]; 67.9% in assay [2]; -18.3% (active) in assay [3]; 24.1% in assay [4]; 17% in assay [5]; 11.8% in assay [6]. In addition, the values for the growth in assay [7] and in assay [8] were 15.4% and 18.3%, respectively.
Turning to `Nc1ncnc2c1N=C(c1ccc([N+](=O)[O-])cc1)CC(c1ccc3c(c1)OCO3)N2` (centres undefined), the growth is 93% in assay [1]; 86.6% in assay [2]; 94% in assay [3]; 92% in assay [4]; 72.7% in assay [5]; 83.3% in assay [6]. The growth in assay [7] was 53.8%; in assay [8] it was 89.4%.
On to `O=S(=O)(Nc1ccc(Br)cc1)c1ccc(-c2cnc(C3CC3)o2)cc1`, for which the growth in assay [1] was 18.6%; in assay [2], 47.1%; in assay [3], -9% (active); in assay [4] it was 11.1%; in assay [5] it was 16.1%; in assay [6], 18.7%. Besides, the growth is 56.2% in assay [7] and 24.6% in assay [8].
In the case of `O=C1CCc2c(sc3[nH]c(=S)n(-c4cc(C(F)(F)F)cc(C(F)(F)F)c4)c(=O)c23)C1`, the growth in assay [1] was -34.6% (active); in assay [2], 3.75% (active); in assay [3], 7.15% (active); in assay [4], 18.5%; in assay [5], 0.882% (active); in assay [6], 3.29% (active). The values for the growth in assay [7] and in assay [8] were -49.1% (active) and -70.2% (active), respectively.
Consider `Cc1ccc(S(=O)(=O)c2nc(-c3ccccc3)oc2S(C)=O)cc1` (centres undefined), for which the growth in assay [1] was -49% (active); in assay [2] it was 27.5%; in assay [3], 37%; in assay [4], -55.4% (active); in assay [5], -20% (active); in assay [6], -20.3% (active). The growth was 70.5% in assay [7] and 49.8% in assay [8].
With `CNC(=O)c1cc(Oc2ccc3nc(NC(=O)Nc4ccc(F)cc4F)sc3c2)ccn1`, the growth in assay [1] is 56.5%; in assay [2] it was 100%; in assay [3], 62.5%; in assay [4], 99.9%; in assay [5], 66.8%; in assay [6], 20.7%. In addition, the growth in assay [7] is 88.1%; in assay [8], 72.6%.
`COc1ccc(C2=C/C(=C\c3ccccc3O)C(=O)N2Cc2ccccc2)cc1`: the growth in assay [1] was 68.9%; in assay [2] it was 70.4%; in assay [3] it was -4.21% (active); in assay [4], 92.2%; in assay [5], 62.8%; in assay [6] it was 72.5%. The results for the growth in assay [7] and in assay [8] were 107% and 70.3%, respectively.
Turning to `COc1cc(/C=C/c2cc(/C=C/c3ccc(O)c(OC)c3)n(C(=O)Nc3ccc(C)cc3C)n2)ccc1O`, the growth in assay [1] was -22.5% (active); in assay [2], -33.8% (active); in assay [3], -40.9% (active); in assay [4] it was -10.9% (active); in assay [5], -3.78% (active); in assay [6] it was 1.48% (active). In addition, the growth in assay [7] was 4.28% (active); in assay [8], -9.35% (active).
`COc1ccc(N/N=C/c2ccc3c(c2)Sc2ccccc2N3C)cc1`: the growth in assay [1] is 51.9%; in assay [2], 96.1%; in assay [3], 17.6%; in assay [4] it was 27.1%; in assay [5] it was 32.3%; in assay [6], 53.6%. The results for the growth in assay [7] and in assay [8] were 85% and 16.9%, respectively.
For `CCCC[N+]1(C)CCN=C1Cc1ccccc1` (centres undefined), the growth in assay [1] is 101%; in assay [2], 123%; in assay [3], 104%; in assay [4], 98.4%; in assay [5] it was 100%; in assay [6], 101%. For the same compound, the growth is 93.7% in assay [7] and 118% in assay [8].
For the compound `Cc1ccc(C(F)(F)F)cc1N1CCN(C(=O)[C@H]2C[C@H]2c2ccc(C(F)(F)F)nc2)CC1`, the growth in assay [1] was 68.4%; in assay [2] it was 88.2%; in assay [3], 103%; in assay [4], 105%; in assay [5], 91.2%; in assay [6], 93.4%. The growth was 101% in assay [7] and 91.8% in assay [8].
As to `O=C(OCC(O)C(=O)NC12CC3CC(CC(C3)C1)C2)c1cccc(Br)c1` (centres undefined), the growth in assay [1] is 93.2%; in assay [2], 115%; in assay [3] it was 97%; in assay [4], 99.2%; in assay [5] it was 91.7%; in assay [6], 99%. For the same compound, the results for the growth in assay [7] and in assay [8] were 114% and 107%, respectively.
On to `N=C(N)c1ccc(-c2ccc(-c3ccc(Cl)cc3Cl)s2)nc1`, for which the growth in assay [1] is 81.2%; in assay [2], 105%; in assay [3], 62.5%; in assay [4], -63.6% (active); in assay [5], -30.5% (active); in assay [6], -69.5% (active). Further, the results for the growth in assay [7] and in assay [8] were -33% (active) and -31.5% (active), respectively.
On to `Cc1cccc(CN(Nc2ccccc2)c2ccccc2)n1`, for which the growth was 87.2% in assay [1]; 111% in assay [2]; 103% in assay [3]; 107% in assay [4]; 93.3% in assay [5]; 95.5% in assay [6]. Besides, the growth is 112% in assay [7] and 110% in assay [8].
On to `N#Cc1nn(-c2ccccn2)c(N)c1C#N`, for which the growth was 84.1% in assay [1]; 98.3% in assay [2]; 101% in assay [3]; 115% in assay [4]; 99.8% in assay [5]; 87.7% in assay [6]. Moreover, the growth in assay [7] was 106%; in assay [8], 101%.
On to `COc1ccc(C(=O)/C=C/c2ccc(Cl)cc2)cc1S(N)(=O)=O`, for which the growth was 69.9% in assay [1]; 12.2% in assay [2]; 86.2% in assay [3]; 13.2% in assay [4]; 18% in assay [5]; -78.3% (active) in assay [6]. For the same compound, the growth in assay [7] was 100%; in assay [8], 28.2%.
In the case of `N#C/C(Sc1nc2sc3c(c2c(=O)n1Cc1ccccc1)CCCC3)=C1/SC=C(c2ccc(Cl)cc2)N1c1ccccc1`, the growth in assay [1] is 91.5%; in assay [2], 101%; in assay [3], 109%; in assay [4] it was 89.9%; in assay [5], 82.5%; in assay [6] it was 83.5%. In addition, the growth in assay [7] is 87.2%; in assay [8], 95.8%.
Regarding `CC1(C)C2=C(C(=O)N1Cc1ccccc1)C(c1ccco1)N(C(=O)C1CCC1)CCN2` (centres undefined), the growth in assay [1] is 90.9%; in assay [2] it was 106%; in assay [3] it was 101%; in assay [4] it was 103%; in assay [5], 103%; in assay [6], 92.6%. Besides, the growth in assay [7] is 98.4%; in assay [8], 101%.
Turning to `O=C1c2ccccc2-c2c1c1ccncc1c(=O)n2CCCn1ccnc1`, the growth in assay [1] is 23.6%; in assay [2], 46.7%; in assay [3], 86.3%; in assay [4] it was 18.7%; in assay [5], 9.35% (active); in assay [6], 5.31% (active). Further, the growth in assay [7] was 73.9%; in assay [8] it was 32.8%.
On to `O=c1n(C2OC(CO)C(O)C2O)ccc2nccn12` (centres undefined), for which the growth was 118% in assay [1]; 121% in assay [2]; 102% in assay [3]; 94.4% in assay [4]; 94.1% in assay [5]; 112% in assay [6]. Further, the figures for the growth in assay [7] and in assay [8] were 110% and 103%, respectively.
For the compound `C=C(CNCCc1ccc(O)cc1)[C@@H]1CC[C@]2(CO)CC[C@]3(C)[C@H](CC[C@@H]4[C@@]5(C)CCC(N)C(C)(C)[C@@H]5CC[C@]43C)[C@@H]12` (some centres undefined), the growth in assay [1] was -65.7% (active); in assay [2], 59.7%; in assay [3] it was -90.5% (active); in assay [4] it was -81.6% (active); in assay [5] it was -72.3% (active); in assay [6], -65.9% (active). In addition, the figures for the growth in assay [7] and in assay [8] were -89.5% (active) and -60.6% (active), respectively.
